Source: PubChem
Most compounds without a hit are left out; they make up all but 5.3% or so of the library.
Vaccinia mCherry – vaccinia inhibition (mCherry reporter). AID 720579. hit rate 0.63% among 310,000. Vaccinia virus mCherry reporter infection, fluorescence. Potency, µM (highest dose often 36.5 µM), inactives show top-dose activity change, negative = inhibition, usual class: inhibitors; calls by dose curve; tested in A549 cells; further: nearly all actives have a fitted effect of over 35% in size
FMDV inh – blocks foot and mouth disease virus | FMDV antiviral cell-based qHTS | Potency, µM (doses to about 57.9 µM), for inactives: top-dose activity change, negative = inhibition, hits mostly inhibitors | hit rate 1.2% among 410,000 | AID 1159524; calls by dose curve; tested in HEK293T cells; further: read-out not given here; nearly all actives have a fitted effect of over 45% in size
Marburg entry inh – Marburg virus entry inhibition | Marburg virus pseudotyped entry inhibition, cell reporter | Potency, µM (highest dose often 37.8 µM), without a hit: top-dose activity change, negative = inhibition, hits mostly inhibitors | hit rate 1.8% among 300,000 | AID 540276; calls by dose curve; tested in HEK293 cells
HCV inh – HCV inhibition. Huh7.5.1 HCVcc-Cre infection, luciferase reporter, 44 h. hit rate 3.4% among 340,000. Potency, µM (series often up to 41.8 µM), for inactives: at the top dose activity change, negative = inhibition, most hits filed as inhibitors; active means well fitted inhibition curve with a large enough effect; inconclusive means small, poorly fitted or top-dose-only effect, or another doubt; inactive means no such curve, though single readings can be large or run the other way
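A cell-based infection assay in which seeded cells (1,000 per well) receive test compound after 4 h, are inoculated with HCVcc-Cre at approximately 0.5 moi, and are incubated 44 h before luminescence detection.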
Vaccinia Venus – inhibitors of vaccinia virus (Venus reporter). hit rate 0.46% among 330,000. Potency, µM (titrated, usually from 36.5 µM), for the others: top-dose activity change, negative = inhibition, actives largely listed as inhibitors. Vaccinia virus Venus reporter expression, fluorescence. AID 720580; calls by dose curve; tested in A549 cells; further: nearly all actives have a fitted effect of over 30% in size
LASV entry inh – Lassa virus entry inhibition; Lassa virus pseudotype entry inhibition, cell reporter; Potency, µM (series often up to 37.9 µM), for inactives: top-dose activity change, negative = inhibition, hits mostly inhibitors; hit rate 1.2% among 300,000; AID 540256; calls by dose curve; tested in HEK293 cells; further: nearly all actives have a fitted effect of over 50% in size
Numbers without * were called inactive; i = inactive; ? = inconclusive; nt = not tested or not shown; ! = not confirmed by another sample; [ ] = dose if it differs, or a comment. On the % scale 0 is the no-effect control and ±100 the full control effect; potency means the concentration at half of the fitted maximal effect.

SMILES	Vaccinia mCherry	FMDV inh	Marburg entry inh	HCV inh	Vaccinia Venus	LASV entry inh
COc1cccc2c(=O)cc(C)n(CC(=O)Nc3ccc(C)c(C)c3)c12	nt	?	?	5µM*	?	-17%
O=C(CCl)N1N=C(c2cccs2)CC1c1ccco1 (centres undefined)	?	16µM*	?	?	-21%	?
C=CCn1c(SCc2c(C)noc2C)nc2sc3c(c2c1=O)CCCC3	nt	-1%	21µM*	?	nt	?
C=CCc1ccccc1OCC(O)CNC1CCCC1 (centres undefined)	nt	-4%	nt	-11%	nt	nt
C=C1C=C(C(F)F)n2ncc(C(=O)NCCc3ccc(Cl)cc3)c2N1	9%	nt	nt	nt	-8%	nt
c1ccc(CNc2cc(-c3ccoc3)ncn2)cc1	nt	3%	nt	nt	nt	nt
CCN1C(=O)NC(c2cccc(C(F)(F)F)c2)C(C(=O)OC)=C1C (centres undefined)	nt	nt	23%[14.2 µM]	nt	nt	nt
OC(CN(c1ccccc1)c1ccccc1)Cn1cnc2ccccc21 (centres undefined)	nt	32µM*	?	?	?	-6%
Cc1ccc2nc(-c3ccc4c(c3)OCCO4)cn2c1	i	3.2µM*	?	-10%	-18%	1µM*
FC(F)(F)c1cc(-c2ccc3c(c2)OCO3)nc(NCc2ccco2)n1	nt	-9%	?	6.3µM*	nt	-16%
COc1ccc(NC(=O)c2cc(-c3cccnc3)nc3c(C)c(C)ccc23)c(OC)c1	nt	?	-20%	13µM*	nt	4%
O=C(Nc1ccccc1-c1ccccc1)c1ccc(Cl)c([N+](=O)[O-])c1	20µM*	-9%	7.3µM*	?	13µM*	23µM*
CCOC(=O)c1sc2nc(CC(=O)OC)nc(NCCN3CCOCC3)c2c1C	i	-6%	?	?	-10%	5%
Cc1ccc(NC(=O)C2CCC(CNC(=O)[C@@H]3Cc4ccccc4CN3)CC2)cc1 (some centres undefined)	nt	-7%	nt	8%	nt	nt
O=[N+]([O-])c1ccc(Sc2nnnn2-c2ccccc2)c(Cl)c1	nt	?	-26%	-27%	nt	-3%
CS(=O)(=O)c1cccc(-c2nnc(NC(=O)c3ccc4ncsc4c3)o2)c1	-5%	-27%	17%	11%	-5%	2%
COc1ccc(NC(=O)O[C@@H](C)[C@@H]2CN3CCc4c([nH]c5ccc(-c6ccc(OC)cc6)cc45)[C@@H]3C[C@@H]2N(C)C(=O)Nc2ccc(OC)cc2)cc1	?	-25%	nt	nt	-27%	nt
CN(C)c1ccc(/C=C/c2sc3ccccc3[n+]2CCCCI)cc1	298%	nt	nt	nt	i	nt
CCOC(=O)C1=CCCN(S(=O)(=O)c2ccc(C)cc2)C1	i	-9%	nt	nt	-10%	nt
O=C1c2ccccc2-c2cccnc21	nt	6%	nt	-3%	nt	nt
COc1cccc(C(=O)Nc2ccc3c(cc2=O)[C@@H](NC(C)=O)CCc2cc(OC)c(OC)c(OC)c2-3)c1	nt	?	nt	32µM*	nt	nt
CC(=O)Oc1c2c(c(CC=C(C)C)c3c1C(=O)C1=CC4CC5C(C)(C)OC(C/C=C(\C)C(=O)O)(C4=O)[C@]15O3)OC(C)(CCC=C(C)C)C=C2 (some centres undefined)	11µM*	4µM*	nt	nt	?	nt
Cn1cc(CN(CCCN2CCOCC2)C(=S)Nc2cccc(Cl)c2)c2ccccc21	?	-16%	?	8.9µM*	-25%	?
CS(=O)(=O)c1ccc(Sc2nc3ccccc3s2)c([N+](=O)[O-])c1	?	35µM*	11µM*	?	?	?
Cc1ccc(C)c(-n2c3nc(=O)[nH]c(=O)c-3cc3cc([N+](=O)[O-])ccc32)c1	-21%	28µM*	?	-23%	-8%	3.2µM*
O=S(=O)(c1ccc2[nH]c3c(c2c1)CCCCC3)N1CCN(c2cccc(Cl)c2)CC1	-11%	0%	nt	nt	0%	?
Cc1cc2nc(N3CCCN(Cc4cccn4-c4ncccn4)CC3)nc(C)c2cc1C	-18%	-15%	nt	nt	12%	nt
